The values that follow come from PubChem BioAssay AID602393 (Broad Institute, 2012).

The campaign covered roughly 350,000 compounds. About 7,000 (2%) were called active. The sample as a whole holds a higher share of actives than the screen did. Values without a mark were called inactive. Cut-off read from the data, not from the text of the source: active = activation above about 40%; inconclusive = no clear call, values can overlap the other calls; inactive = below that.

The nature of the test: raisers of Bmi1 knock-in reporter signal – mouse ES cells, Bmi1 luciferase knock-in, single point, esBAF inhibitor project, primary screen (AID 602393).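 Note: 0% = median of the plate's neutral control wells and 100% = double that signal; a rise in the Bmi1 reporter signal indicates esBAF inhibition.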 The settings on record: 24 h, at 12.5 µM, hits give high values, 100% = twice the neutral-well signal.
As to `COc1ccc2c(c1)CCc1c(C(=O)N3CCc4ccccc4C3)noc1-2`, the reporter increase is 26.1%.
The value for `C[C@@H]1CN([C@H](C)CO)C(=O)c2cc(-c3cccc(F)c3)cnc2O[C@@H]1CN(C)C` was -2.09%; that for `Cc1cc(NC(=O)COc2ccccc2C#N)no1` was 70% (active).
The value for `CC(C)C#Cc1cnc2c(c1)C(=O)N([C@@H](C)CO)C[C@@H](C)[C@H](CN(C)C(=O)CCN1CCCCC1)O2` was 0.29%.
Then `COc1ccc(Cc2nc3ccc(C(=O)NCC4CCOCC4)cc3o2)cc1OC`, with 21%.
Take `C/C=C/c1ccc([C@H]2[C@@H](CO)N(C(=O)CC)[C@H]2CN(C)C(=O)C2CC2)cc1`: the reporter increase is 5.87%.
Then `COc1ccc(-c2nnc(SCc3cccnc3)o2)cc1`, with 52.4% (active); and `CN1C(=O)c2cc(NC(=O)c3ccccc3)ccc2OC[C@@H]2O[C@@H](CC(=O)NC3CCCC3)CC[C@H]21`, with -4.47%.
In the case of `CCC(=O)Nc1ccc(C(=O)Nc2cccc(OC)c2)cc1`, the reporter increase was 49.8% (active).
For the compound `CN1[C@@H]2CN(C(=O)c3ccc(F)cc3)c3ccccc3[C@@H]2[C@@H]1CO`, the reporter increase was 2.63%.
As for `COc1ccccc1-c1nnc(SCC(=O)N2CC(C)CC(C)C2)o1` (stereo not drawn), the reporter increase is 0.0545%.
The value for `Cc1ccc(-c2csc(NC(=O)C3=COCCO3)n2)cc1C` was 43.9% (active).
Consider `CCCN(C)C[C@@H]1Oc2cc(C#Cc3ccc(F)cc3)ccc2S(=O)(=O)N([C@H](C)CO)C[C@H]1C`, for which the reporter increase is -2.93%.
In the case of `COc1ccc(OC)c(NC(=O)Cc2cccs2)c1`, the reporter increase was 0.423%.
With `CCCCOC(=O)c1[nH]c(C)c(C(=O)OC)c1C`, the reporter increase was 78.5% (active).
With `COc1ccc(-n2nc(C(=O)NCC(=O)N3CCCCCC3)c3ccccc3c2=O)cc1Cl`, the reporter increase is 47.6% (active).
As for `CCSc1nsc(NC(=O)Nc2cccc(C(C)=O)c2)n1`, the reporter increase is 7.31%.
Take `CCCNC(=O)[C@@H]1[C@@H](CO)[C@@H]2Cn3c(ccc(C4=CCCCC4)c3=O)[C@H]1N2CCC`: the reporter increase was 2.73%.
Then `C[C@@H]1CN([C@@H](C)CO)C(=O)c2cc(NC(=O)Nc3ccc4c(c3)OCO4)ccc2O[C@@H](C)CCCCO[C@H]1CN(C)C(=O)Nc1ccc(C(F)(F)F)cc1`, with 0.715%; and `CC(C)CC#Cc1cnc2c(c1)C(=O)N([C@H](C)CO)C[C@H](C)[C@@H](CN(C)Cc1ccccc1C(=O)O)O2`, with -5.98%.
The value for `O=C(NCC1CCCCC1)NCC1CCCCC1` was 44.8% (active).
Then `O=c1cc(Cn2nnc(-c3ccc(Cl)cc3)n2)nc2sccn12`, with 7.92%; and `CCC(=O)N1[C@@H]2CN(C(=O)Nc3ccc(Cl)cc3)c3ccccc3[C@@H]2[C@@H]1CO`, with 7.74%; and `COc1ccc(CCNC(=O)c2cc(-c3ccc4c(c3)OCO4)on2)cc1OC`, with 0.657%.
Take `CNC[C@@H]1Oc2cc(-c3ccccc3OC)ccc2S(=O)(=O)N([C@H](C)CO)C[C@H]1C`: the reporter increase is -6.68%.
The value for `C[C@H]1CCCCO[C@@H](CN(C)Cc2ccc(C(=O)O)cc2)[C@@H](C)CN([C@@H](C)CO)C(=O)c2cc(NS(C)(=O)=O)ccc2O1` was -4.29%; that for `O=C(C[C@H]1CC[C@H](NC(=O)Nc2ccccc2F)[C@@H](CO)O1)NCc1ccccc1` was 0.158%; that for `CCOC(=O)c1cc2cc(C)ccc2[nH]1` was 70.2% (active).
Then `CSc1ccc(CNC(=O)c2ccc(NC(=O)C3=CSCCO3)cc2)cc1`, with 15.9%.
With `CC(C)(C)n1nc2c(c1NC(=O)c1cc3ccccc3o1)CSC2`, the reporter increase is -2.69%.
Then `Cc1ccccc1S(=O)(=O)NCC[C@@H]1CC[C@H](NC(=O)C2CC2)[C@@H](CO)O1`, with -5.25%; and `Cc1cc(OCc2cc(C(=O)NCc3cc(C(C)C)no3)no2)cc(C)c1Cl`, with 81.9% (active); and `C[C@H](NC(=O)C[C@@H]1C[C@@H]2c3cc(NC(=O)Nc4ccc(C(F)(F)F)cc4)ccc3O[C@@H]2[C@H](CO)O1)c1ccccc1`, with -3.56%.
The value for `CC(C)Cc1nnc(NC(=O)CCNC(=O)c2ccccc2Cl)s1` was -1.82%.
Then `C[C@H](CO)N1C[C@H](C)[C@@H](CN(C)S(=O)(=O)c2ccc(F)cc2)Oc2ccc(NC(=O)CCCCCC(=O)Nc3ccccc3N)cc2CC1=O`, with 1.27%; and `COc1ccc(NC(=O)N2C[C@H](O)COC[C@@H]3O[C@@H](CC(=O)NCc4ccccc4OC)CC[C@H]32)cc1`, with 2.12%; and `CCCNC(=O)[C@H]1[C@H](CO)[C@H]2Cn3c(ccc(C4=CCCC4)c3=O)[C@H]2N1C(=O)CC`, with -0.965%.
For `C[C@@H]1CN([C@@H](C)CO)S(=O)(=O)c2ccc(-c3cccnc3)cc2O[C@H]1CN(C)CC1CCOCC1`, the reporter increase was 2.46%.
Regarding `COc1ccc(-c2cnc3c(c2)C(=O)N([C@@H](C)CO)C[C@@H](C)[C@H](CN(C)C(=O)C2CCCCC2)O3)cc1`, the reporter increase is 2.07%.
Take `COCCNC(=O)COc1ccccc1C`: the reporter increase is 0.533%.
The value for `COc1ccc(NC(=O)Nc2ccc3c(c2)C(=O)N([C@@H](C)CO)C[C@@H](C)[C@H](CN(C)C(=O)CCC(F)(F)F)OCCCC[C@@H](C)O3)cc1` was 11%.
The value for `C/C=C/c1ccc2c(c1)O[C@H](CN(C)C(=O)CN(C)C)[C@H](C)CN([C@@H](C)CO)S2(=O)=O` was 0.684%.
Then `O=C(Nc1ccc(N2CCOCC2)cc1)c1ccc2c(c1)OCO2`, with 39.9%; and `CC(=O)c1ccc2c(ccc3ccccc32)c1`, with 43.2% (active).
For `COc1ccccc1C#Cc1ccc2c(c1)O[C@@H](CN(C)Cc1cncnc1)[C@H](C)CN([C@@H](C)CO)S2(=O)=O`, the reporter increase is 8.66%.
The value for `CCCOC(=O)c1[nH]c2c(c1C)C(=O)CC(c1cccs1)C2` (stereo not drawn) was -12.1%; that for `C[C@H](CO)N1C[C@H](C)[C@@H](CN(C)C(=O)Nc2ccc3c(c2)OCO3)OCCCC[C@H](C)Oc2ccc(NC(=O)Nc3ccc(F)cc3)cc2C1=O` was 4.31%; that for `COc1cc(/C=N/N2CCN(c3ccccc3)CC2)ccc1OC(C)=O` was 7.78%.
In the case of `O=C(Nc1ccc2c(c1)OCO2)N[C@@H]1CC[C@H](CC(=O)N2CCN(c3ccccc3)CC2)O[C@@H]1CO`, the reporter increase was -0.613%.
With `COc1ccc(OCc2cc(C(=O)NCC3(C)COC3)no2)c(Cl)c1`, the reporter increase was 42.9% (active).
`COc1ccccc1-c1cc(C(=O)N2CCCCC2)no1`: the reporter increase is 52.4% (active).
The value for `C[C@H](CO)N1C[C@H](C)[C@@H](CN(C)Cc2ccccc2)OCCCC[C@H](C)Oc2ccc(NC(=O)Cc3ccccc3)cc2C1=O` was 1.95%; that for `COc1ccccc1NC(=O)Nc1nc(CC(=O)Nc2ccccc2F)cs1` was 1.14%.
For the compound `Cc1noc(C)c1NC(=O)Nc1ccc2c(c1)C(=O)N([C@H](C)CO)C[C@H](C)[C@H](CN(C)S(=O)(=O)c1cccs1)O2`, the reporter increase is 1.55%.
`CC(Sc1ncnc2c1cnn2-c1ccccc1)C(=O)Nc1ccc(N2CCOCC2)cc1` (stereo not drawn): the reporter increase is 13.9%.
Take `Cn1c(Nc2cccc(Cl)c2)nc2ccccc21`: the reporter increase is 53.4% (active).
Then `C[C@H](O)C#Cc1cnc2c(c1)C(=O)N([C@@H](C)CO)C[C@@H](C)[C@@H](CN(C)C(=O)Cc1ccccn1)O2`, with -2.01%.
As to `CCCNC(=S)N1CCC(NC(=O)c2ccc(OC)cc2)CC1`, the reporter increase is 4.39%.
`Cc1noc(C)c1NC(=O)N(C)C[C@@H]1OCCCC[C@H](C)Oc2ccc(NC(=O)CCC(F)(F)F)cc2C(=O)N([C@@H](C)CO)C[C@@H]1C`: the reporter increase was -15%.
`O=C(Cc1ccccc1)N/N=C/c1ccc(Cl)cc1Cl`: the reporter increase was 3%.
For the compound `O=C(NCCN1CCCC1)[C@@H]1N[C@@H]2c3ccc(-c4ccccc4)c(=O)n3C[C@@H]2[C@H]1CO`, the reporter increase was -5.2%.
As to `Cn1c(CCN2CCCC2)nc2cc(NS(=O)(=O)c3ccccc3)ccc21`, the reporter increase is 1.19%.
The value for `CCCN1C[C@@H](C)[C@H](OC)CN(C)C(=O)c2ccc(NC(=O)C3CCOCC3)cc2OC[C@@H]1C` was -4.1%.
As to `COc1ccc(C2CC(c3ccccc3)=NN2C(=O)CSc2nccc(=O)[nH]2)cc1` (stereo not drawn), the reporter increase is 11.5%.
The value for `Cc1ccc(C(=O)COC(=O)CCN2C(=O)C3C4CCC(C4)C3C2=O)cc1C` (stereo not drawn) was 0.309%.
Then `O=C(OCc1nnc(-c2ccccc2)o1)c1cc(=O)[nH]c2ccccc12`, with -2.08%.
Then `C[C@H]1CN([C@@H](C)CO)C(=O)CCCn2cc(nn2)CO[C@H]1CN(C)C(=O)Nc1ccc(F)cc1`, with -7.14%; and `CC(=O)c1ccc(Nc2nc(C(N)c3ccccc3)cs2)cc1` (stereo not drawn), with 20.6%; and `COCc1cn(CC[C@H]2CC[C@H](NC(=O)c3ccncc3)[C@H](CO)O2)nn1`, with -3.19%.
Take `CCOC(=O)C1(Cc2ccccc2C)CCCN(C(=O)CN2C(=O)CSC2=O)C1` (stereo not drawn): the reporter increase was 15.7%.
Take `C[C@@H]1CCCCO[C@H](CN(C)Cc2ccc(Cl)c(Cl)c2)[C@H](C)CN([C@@H](C)CO)C(=O)c2cc(NC(=O)C3CCCCC3)ccc2O1`: the reporter increase is 1.62%.
Regarding `COc1ccc(-c2cn3ccc(C)cc3n2)cc1`, the reporter increase was -61.7%.
Then `Cc1cc(NC(=O)CSc2nc3c(cc2C#N)CCCCC3)no1`, with -7.82%.
